# Results filed as inconclusive are left out. Where a call stands in place of a potency, no number is given. Activity calls are given as the source filed them. Unless noted, calls come from the whole dose curve.
# Key:
# [1] = qHTS assay to identify small molecule agonists of the sonic hedgehog signaling (Shh) pathway (AID 1259368);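 note: NIH/3T3-derived 3T3Gli1-Luc cells carrying a stable Gli1-driven firefly luciferase reporter; series mostly up to about 92 µM; nearly all actives have a fitted effect of over 15% in size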
# Outline: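 Stable NIH/3T3 Gli1-Luc reporter clone; 24 hr cpd exposure after a 4 hr settling period; luminescence endpoint.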
# [2] = molecular target: Estrogen receptor beta (Homo sapiens) (UniProt Q92731); experiment: qHTS assay to identify small molecule agonists of the estrogen receptor beta (ER-beta) signaling pathway (AID 1259377; active = well fitted activation curve with a large enough effect in the signal ratio in the repeat runs, not every such curve was filed as active; the % refers to the signal ratio)
# Estrogen receptor beta (Homo sapiens), sequence (Q92731 whole entry, looked up, the tested form may be a part): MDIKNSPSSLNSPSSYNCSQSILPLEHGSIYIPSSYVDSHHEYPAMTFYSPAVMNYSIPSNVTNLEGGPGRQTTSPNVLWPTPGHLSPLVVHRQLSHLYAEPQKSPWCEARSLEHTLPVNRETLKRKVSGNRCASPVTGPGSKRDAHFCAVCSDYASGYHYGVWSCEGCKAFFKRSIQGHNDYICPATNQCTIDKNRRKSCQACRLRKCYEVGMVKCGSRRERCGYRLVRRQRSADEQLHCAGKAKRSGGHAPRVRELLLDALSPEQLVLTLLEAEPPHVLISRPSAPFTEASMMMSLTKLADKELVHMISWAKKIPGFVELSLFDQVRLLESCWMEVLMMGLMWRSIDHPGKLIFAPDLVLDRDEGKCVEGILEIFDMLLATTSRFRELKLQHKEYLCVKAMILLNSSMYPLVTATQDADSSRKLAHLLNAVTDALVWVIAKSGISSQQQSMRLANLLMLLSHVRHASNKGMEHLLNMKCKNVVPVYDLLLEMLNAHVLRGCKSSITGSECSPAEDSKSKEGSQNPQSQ
# Outline: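 Agonist mode cell assay in GripTite HEK293T cells expressing an ER-beta fusion that drives beta-lactamase from an Upstream Activator Sequence; 16 hr compound exposure at 37C, then 2 h LiveBLAzer B/G FRET substrate at room temperature, fluorescence read-out.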
# [3] = molecular target: Estrogen receptor beta (Homo sapiens) (UniProt Q92731); experiment: qHTS assay to identify small molecule antagonists of the estrogen receptor beta (ER-beta) signaling pathway (AID 1259378; active = well fitted inhibition curve with a large enough effect in the signal ratio in the repeat runs, not every such curve was filed as active; the % refers to the signal ratio)
# Outline: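 ER-beta-UAS-bla HEK293T (GripTite) cells in 2% charcoal-stripped FBS medium were preincubated 6 hr at 37C, dosed with compound, then stimulated with 1 nM E2 (final) for 16 hr; beta-lactamase reporter read by B/G FRET fluorescence after 2 hr substrate loading.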
# [4] = qHTS assay to identify small molecule agonists of the androgen receptor (AR) signaling pathway in the presence of an antagonist - cell viability counter screen (AID 1259379; active = well fitted curve in the direction sought with a large enough effect in the repeat runs; an effect the other way counts as inactive or inconclusive;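 note: MDA-kb2 human breast cancer cells carrying an MMTV luciferase reporter; series mostly up to about 92 µM; nearly all actives have a fitted effect of over 25% in size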)
# Outline: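 Counter screen for cell viability run in parallel with the AR agonist-mode luciferase assay. MDA-kb2 cells were co-treated with nilutamide (3.0uM final) and compounds, then incubated 16 hr at 37C, and CellTiter-Fluor fluorescence was measured.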
# [5] = qHTS assay to identify small molecule agonists of the estrogen receptor beta (ER-beta) signaling pathway - cell viability counter screen (AID 1259380; active = well fitted curve in the direction sought with a large enough effect in the repeat runs; an effect the other way counts as inactive or inconclusive; note: nearly all actives have a fitted effect of over 30% in size)
# Outline: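 In this qHTS counter screen, HEK293T cells carrying an ER-beta/UAS beta-lactamase reporter, grown in 2% charcoal-stripped FBS, received compound for 16 hr; ATP-based CellTiter-Glo luminescence was then read after 30 min at room temperature.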
# [6] = molecular target: Androgen receptor (Homo sapiens) (UniProt P10275); experiment: qHTS assay to identify small molecule agonists of the androgen receptor (AR) signaling pathway in the presence of an antagonist (AID 1259381); note: nearly all actives have a fitted effect of over 15% in size
# Androgen receptor (Homo sapiens), sequence (P10275 whole entry, looked up): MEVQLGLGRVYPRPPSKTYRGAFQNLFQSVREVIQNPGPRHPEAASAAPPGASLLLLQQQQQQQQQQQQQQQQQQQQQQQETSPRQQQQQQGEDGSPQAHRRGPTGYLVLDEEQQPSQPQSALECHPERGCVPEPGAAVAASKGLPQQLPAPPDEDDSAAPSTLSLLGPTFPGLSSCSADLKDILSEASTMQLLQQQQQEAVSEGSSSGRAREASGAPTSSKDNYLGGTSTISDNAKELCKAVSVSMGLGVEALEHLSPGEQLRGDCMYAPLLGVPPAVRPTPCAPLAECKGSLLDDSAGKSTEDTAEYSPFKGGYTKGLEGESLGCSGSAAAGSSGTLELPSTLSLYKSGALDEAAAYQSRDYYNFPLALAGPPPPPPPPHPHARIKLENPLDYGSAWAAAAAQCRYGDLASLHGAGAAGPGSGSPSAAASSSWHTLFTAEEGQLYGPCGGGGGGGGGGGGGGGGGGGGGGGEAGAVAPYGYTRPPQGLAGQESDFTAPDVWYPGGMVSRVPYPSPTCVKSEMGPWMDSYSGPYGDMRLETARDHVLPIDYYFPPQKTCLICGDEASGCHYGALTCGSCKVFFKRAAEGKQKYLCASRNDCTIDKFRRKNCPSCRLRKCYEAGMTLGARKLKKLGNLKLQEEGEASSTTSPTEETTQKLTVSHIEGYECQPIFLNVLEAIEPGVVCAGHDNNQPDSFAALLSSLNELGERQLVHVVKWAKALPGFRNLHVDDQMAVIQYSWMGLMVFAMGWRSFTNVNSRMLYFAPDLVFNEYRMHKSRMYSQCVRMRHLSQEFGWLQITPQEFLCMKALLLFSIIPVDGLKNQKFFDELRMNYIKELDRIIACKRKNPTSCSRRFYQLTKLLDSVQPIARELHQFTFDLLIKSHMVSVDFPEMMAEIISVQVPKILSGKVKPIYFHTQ
# Outline: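 AR antagonist background: nilutamide 3.0uM final. Cell line: MDA-kb2, MMTV-driven luciferase, responsive to both AR and GR. Exposure 16hr, 37C, no CO2; ONE-Glo luminescence.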
# [7] = molecular target: Thyrotropin receptor (Homo sapiens) (UniProt P16473); experiment: qHTS assay to identify small molecule antagonists of the thyroid stimulating hormone receptor (TSHR) signaling pathway (AID 1259385); note: nearly all actives have a fitted effect of over 20% in size
# Thyrotropin receptor (Homo sapiens), sequence (P16473 whole entry, looked up): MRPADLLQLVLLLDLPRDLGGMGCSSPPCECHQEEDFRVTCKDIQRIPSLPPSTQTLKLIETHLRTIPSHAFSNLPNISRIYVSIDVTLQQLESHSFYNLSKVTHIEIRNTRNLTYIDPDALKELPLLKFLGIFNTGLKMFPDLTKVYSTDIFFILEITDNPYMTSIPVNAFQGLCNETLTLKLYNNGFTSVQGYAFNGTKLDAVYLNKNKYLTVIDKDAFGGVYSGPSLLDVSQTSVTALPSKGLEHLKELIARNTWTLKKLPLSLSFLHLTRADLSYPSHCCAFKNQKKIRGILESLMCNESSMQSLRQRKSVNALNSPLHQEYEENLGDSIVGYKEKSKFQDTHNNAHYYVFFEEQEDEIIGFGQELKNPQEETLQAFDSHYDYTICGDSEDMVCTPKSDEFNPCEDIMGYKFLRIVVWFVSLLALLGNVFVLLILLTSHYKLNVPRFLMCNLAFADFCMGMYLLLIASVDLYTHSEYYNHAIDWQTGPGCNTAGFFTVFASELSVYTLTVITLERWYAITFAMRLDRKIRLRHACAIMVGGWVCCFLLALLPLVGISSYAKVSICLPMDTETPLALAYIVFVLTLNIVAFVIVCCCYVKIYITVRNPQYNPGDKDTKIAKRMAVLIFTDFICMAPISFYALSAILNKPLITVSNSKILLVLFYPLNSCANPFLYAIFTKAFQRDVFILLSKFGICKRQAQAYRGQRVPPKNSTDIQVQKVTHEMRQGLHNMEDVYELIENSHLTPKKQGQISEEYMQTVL
# Outline: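 TSHR-HEK293 cells were plated and held 18 h at 37C/5% CO2, then given compound plus Ro20-1724 and stimulated with TSH at 1.5 ng/mL final. After 30 min at room temperature, cAMP was detected with cAMP-d2/anti-cAMP-cryptate (1 h) by fluorescence.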
# [8] = qHTS assay to identify small molecule agonists of the estrogen receptor alpha (ER-alpha) signaling pathway in the presence of an antagonist - cell viability counter screen (AID 1259386; active = well fitted curve in the direction sought with a large enough effect in the repeat runs; an effect the other way counts as inactive or inconclusive;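 note: series mostly up to about 92 µM; cells exposed to compounds for 22 h at 37 °C before the viability read; nearly all actives have a fitted effect of over 30% in size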)
# Outline: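 Steps: 5-day stripped-FBS culture; seed and incubate 24hr; add ICI-182,780 (10.0nM final); pin 15-point compound titration; incubate 22hr at 37C; add CellTiter-Fluor at 21hr; read fluorescence.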
# [9] = molecular target: Progesterone receptor (Homo sapiens) (UniProt P06401); experiment: qHTS assay to identify small molecule agonists of the progesterone receptor (PR) signaling pathway (AID 1346784); note: nearly all actives have a fitted effect of over 30% in size
# Progesterone receptor (Homo sapiens), sequence (P06401 whole entry, looked up): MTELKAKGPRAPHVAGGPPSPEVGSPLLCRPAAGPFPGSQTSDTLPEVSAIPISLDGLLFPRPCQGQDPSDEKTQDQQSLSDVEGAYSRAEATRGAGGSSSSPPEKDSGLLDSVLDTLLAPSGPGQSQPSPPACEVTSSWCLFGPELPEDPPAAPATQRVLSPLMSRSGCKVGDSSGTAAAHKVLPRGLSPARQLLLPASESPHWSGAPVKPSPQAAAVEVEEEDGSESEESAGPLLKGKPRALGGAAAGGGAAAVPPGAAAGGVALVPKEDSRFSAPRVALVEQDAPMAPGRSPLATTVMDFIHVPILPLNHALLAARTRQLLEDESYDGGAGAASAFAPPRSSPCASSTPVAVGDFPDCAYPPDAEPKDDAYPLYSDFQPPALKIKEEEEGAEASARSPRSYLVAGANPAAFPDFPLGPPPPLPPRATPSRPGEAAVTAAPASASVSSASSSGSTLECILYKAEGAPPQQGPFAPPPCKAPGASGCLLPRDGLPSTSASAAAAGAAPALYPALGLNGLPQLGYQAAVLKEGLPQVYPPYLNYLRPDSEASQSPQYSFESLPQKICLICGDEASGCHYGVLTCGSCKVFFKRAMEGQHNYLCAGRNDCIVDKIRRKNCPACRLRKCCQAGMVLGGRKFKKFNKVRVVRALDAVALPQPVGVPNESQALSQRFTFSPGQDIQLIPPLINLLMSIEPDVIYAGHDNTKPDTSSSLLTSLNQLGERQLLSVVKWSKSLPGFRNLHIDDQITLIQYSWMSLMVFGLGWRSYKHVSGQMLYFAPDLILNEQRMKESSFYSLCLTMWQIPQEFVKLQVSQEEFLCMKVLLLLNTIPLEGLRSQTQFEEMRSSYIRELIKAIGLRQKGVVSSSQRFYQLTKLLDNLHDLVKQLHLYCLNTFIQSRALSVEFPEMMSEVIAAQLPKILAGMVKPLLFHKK
# Outline: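 Cells (PR-UAS-bla HEK 293T, GripTite) were plated in assay medium containing 2% charcoal-stripped FBS and incubated 6 hr. Test compounds in DMSO were added for 16 hr at 37C. FRET substrate was then loaded for 2 hr at room temperature before fluorescence reading.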
# [10] = molecular target: Progesterone receptor (Homo sapiens) (UniProt P06401); experiment: qHTS assay to identify small molecule antagonists of the progesterone receptor (PR) signaling pathway (AID 1346795; active = well fitted inhibition curve with a large enough effect in the signal ratio in the repeat runs, not every such curve was filed as active; the % refers to the signal ratio; note: potency is the fitted concentration of half-maximal effect)
# Outline: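 Antagonist mode: compounds tested against 1 nM (final) promegestone stimulation in HEK293T cells expressing PR-UAS-bla reporter, 16 hr at 37C, 5% CO2; beta-lactamase activity detected via B/G FRET substrate after 2 hr at room temperature.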
# [11] = qHTS assay to identify small molecule antagonists of the TGF-beta/Smad signaling pathway - cell viability counter screen (AID 1346824; active = well fitted curve in the direction sought with a large enough effect in the repeat runs; an effect the other way counts as inactive or inconclusive; note: nearly all actives have a fitted effect of over 50% in size)
# Outline: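 SBE-bla HEK 293T cells were plated overnight at 37 C, then given compounds in DMSO plus TGF-beta1 (added as 0.25 ng/mL solution) for 5 hr. After the bla read, CellTiter-Glo was added to the same wells and luminescence read after 30 min at room temperature.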
# [12] = qHTS assay to identify small molecule agonists of the TGF-beta/Smad signaling pathway - cell viability counter screen (AID 1346829; active = well fitted curve in the direction sought with a large enough effect in the repeat runs; an effect the other way counts as inactive or inconclusive; note: top concentration of the series differs between compounds; nearly all actives have a fitted effect of over 45% in size)
# Outline: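 Tox21 qHTS format: SBE-bla HEK 293T cells treated with DMSO-dissolved compounds for 5 hr; CellTiter-Glo luminescence after 30 min at room temperature.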
# [13] = qHTS assay to identify small molecule agonists of the TGF-beta/Smad signaling pathway (AID 1346859; active = well fitted activation curve with a large enough effect in the signal ratio in the repeat runs, not every such curve was filed as active; the % refers to the signal ratio; note: series mostly up to about 77 µM)
# Outline: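 Reporter line: HEK 293T with stably integrated SBE-controlled beta-lactamase. Compound exposure lasts 5 hr at 37 C and 5% CO2; substrate loading follows for 2 hr at room temperature, with emission read at 460 and 530 nm.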
# [14] = molecular target: Thyrotropin-releasing hormone receptor (Homo sapiens) (UniProt P34981); experiment: qHTS assay to identify small molecule antagonists of the thyrotropin-releasing hormone receptor (TRHR) signaling pathway (AID 1346877; active = well fitted inhibition curve with a large enough effect in the repeat runs, not every such curve was filed as active; note: series mostly up to about 51 µM)
# Thyrotropin-releasing hormone receptor (Homo sapiens), sequence (P34981 whole entry, looked up): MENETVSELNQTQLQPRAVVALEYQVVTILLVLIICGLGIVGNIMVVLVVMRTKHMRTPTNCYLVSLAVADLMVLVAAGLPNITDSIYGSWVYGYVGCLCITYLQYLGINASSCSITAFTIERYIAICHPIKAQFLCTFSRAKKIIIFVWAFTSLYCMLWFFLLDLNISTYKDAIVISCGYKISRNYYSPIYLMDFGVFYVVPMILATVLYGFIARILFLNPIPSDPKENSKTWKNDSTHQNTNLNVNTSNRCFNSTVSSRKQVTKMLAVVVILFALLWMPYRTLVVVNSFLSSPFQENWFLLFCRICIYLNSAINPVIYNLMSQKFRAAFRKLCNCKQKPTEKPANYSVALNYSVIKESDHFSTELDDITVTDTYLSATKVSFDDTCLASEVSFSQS
# Outline: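 Human TRHR in HEK293 cells; inhibition of the intracellular calcium rise triggered by 1 nM TRH was followed by fluorescence over 3 min. Compounds were run at 15 concentrations, three replicates each.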
# [15] = qHTS assay to identify small molecule antagonists of the sonic hedgehog signaling (Shh) pathway (AID 1259369); note: nearly all actives have a fitted effect of over 45% in size; note: potency is the fitted concentration of half-maximal effect
# Outline: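 Gli1 transcriptional reporter (firefly Luc) in NIH/3T3 background, conditioned-medium activated. 24hr exposure, luminescence endpoint.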
# [16] = qHTS assay to identify small molecule antagonists of the estrogen receptor beta (ER-beta) signaling pathway - cell viability counter screen (AID 1259382; active = well fitted curve in the direction sought with a large enough effect in the repeat runs; an effect the other way counts as inactive or inconclusive; note: series mostly up to about 92 µM; nearly all actives have a fitted effect of over 55% in size)
# Outline: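 HEK293T ER-beta-UAS-bla, 2% charcoal-stripped FBS; compounds + 1nM E2 16 hr 37C; CellTiter-Glo luminescence, 30 min RT.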
# [17] = molecular target: Estrogen receptor (Homo sapiens) (UniProt P03372); experiment: qHTS assay to identify small molecule agonists of the estrogen receptor alpha (ER-alpha) signaling pathway in the presence of an antagonist (AID 1259383); note: top concentration of the series differs between compounds; nearly all actives have a fitted effect of over 15% in size
# Estrogen receptor (Homo sapiens), sequence (P03372 whole entry, looked up): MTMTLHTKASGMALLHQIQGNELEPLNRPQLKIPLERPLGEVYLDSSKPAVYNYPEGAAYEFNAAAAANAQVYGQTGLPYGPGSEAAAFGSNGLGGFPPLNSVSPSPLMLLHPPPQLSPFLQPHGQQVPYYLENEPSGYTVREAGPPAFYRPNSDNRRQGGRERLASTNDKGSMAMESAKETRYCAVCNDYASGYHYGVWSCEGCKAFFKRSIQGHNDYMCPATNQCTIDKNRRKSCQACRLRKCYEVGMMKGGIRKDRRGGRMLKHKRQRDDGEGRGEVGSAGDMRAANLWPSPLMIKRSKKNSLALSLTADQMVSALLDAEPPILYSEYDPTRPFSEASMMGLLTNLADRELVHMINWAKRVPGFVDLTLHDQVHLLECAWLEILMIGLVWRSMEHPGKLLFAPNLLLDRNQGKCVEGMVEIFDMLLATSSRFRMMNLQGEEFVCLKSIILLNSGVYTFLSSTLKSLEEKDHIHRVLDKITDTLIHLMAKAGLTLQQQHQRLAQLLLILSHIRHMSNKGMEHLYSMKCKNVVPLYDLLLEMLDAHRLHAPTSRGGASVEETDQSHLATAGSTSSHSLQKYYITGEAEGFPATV
# Outline: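 ER-alpha agonism measured under antagonist challenge: 10.0nM ICI-182,780 (final) plus compound, 15 concentrations, 22hr, VM7Luc4E2 ERE-luciferase cells. Read by luminescence.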
# [18] = qHTS assay to identify small molecule agonists or antagonists of the thyroid stimulating hormone receptor (TSHR) signaling pathway - wild type cell line counter screen (AID 1259384)
# Outline: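 Wild-type HEK293 cells were plated 18 h at 37 C/5% CO2, pin-dosed with compound plus Ro20-1724 medium, held 30 min at room temperature, then given cAMP-d2 and anti-cAMP-cryptate; fluorescence was read after 1 h. Fifteen concentrations, triplicate.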
# [19] = qHTS assay to identify small molecule antagonists of the progesterone receptor (PR) signaling pathway - cell viability counter screen (AID 1346798; active = well fitted curve in the direction sought with a large enough effect in the repeat runs; an effect the other way counts as inactive or inconclusive; note: series mostly up to about 92 µM; nearly all actives have a fitted effect of over 50% in size)
# Outline: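 Counter screen for cytotoxicity: viability of PR-UAS-bla HEK293T cells was measured with CellTiter-Glo luminescence following 16 hr compound exposure in the presence of R5020.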
# [20] = qHTS assay to identify small molecule agonists of the progesterone receptor (PR) signaling pathway - cell viability counter screen (AID 1346799); note: nearly all actives have a fitted effect of over 45% in size; note: potency is the fitted concentration of half-maximal effect
# Outline: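 Cells (PR-UAS-bla HEK293T) are plated at 3,000/well in 2% charcoal-stripped FBS medium, rested 6 hr, dosed and incubated 16 hr at 37C. CellTiter-Glo is then added and luminescence measured after 30 min at room temperature.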
Structure (SMILES),Potency [1],Potency [2],Potency [3],Potency [4],Potency [5],Potency [6],Potency [7],Potency [8],Potency [9],Potency [10],outcome [11],outcome [12],outcome [13],outcome [14],Potency [15],Potency [16],Potency [17],outcome [18],Potency [19],Potency [20]
N#C/C(=C1\SCC(c2ccccc2Cl)S1)n1ccnc1 (stereo not given),inactive,inactive,inactive,inactive,inactive,inactive,inactive,inactive,inactive,23.7 µM (active),inactive,inactive,inactive,inactive,,,,,,
C[C@@H]1C[C@H]2[C@@H]3CCC4=CC(=O)C=C[C@]4(C)[C@@]3(F)[C@@H](O)C[C@]2(C)[C@@]1(O)C(=O)CO,inactive,,,inactive,inactive,,,inactive,,,inactive,inactive,inactive,,492 nM (active),inactive,,,,
Brc1cc(-c2ccc(Br)c(Br)c2Br)cc(Br)c1Br,inactive,inactive,inactive,inactive,inactive,,inactive,inactive,inactive,,inactive,inactive,inactive,inactive,,inactive,inactive,inactive,inactive,inactive
Oc1ccc(Nc2ccccc2)cc1,inactive,,,inactive,,inactive,,,inactive,27.3 µM (active),inactive,inactive,inactive,,inactive,,inactive,inactive,inactive,
C=CCNc1nc(NCC=C)nc(N2CCN(C(c3ccc(F)cc3)c3ccc(F)cc3)CC2)n1,inactive,,,,,inactive,,inactive,,2.98 µM (active),inactive,inactive,inactive,inactive,inactive,,inactive,inactive,,
Nc1ccc(S(=O)(=O)O)cc1,inactive,,,inactive,inactive,,,,,inactive,inactive,inactive,inactive,inactive,inactive,,inactive,,inactive,inactive
CC(C)C(=O)O,inactive,,,inactive,inactive,,,inactive,inactive,inactive,inactive,,inactive,,inactive,,inactive,,inactive,inactive
Cc1occc1C(=O)Nc1ccc(C(=O)N2CCC(F)(F)/C(=C\C(=O)N3CCC(N4CCCCC4)CC3)c3ccccc32)cc1,inactive,inactive,inactive,inactive,,inactive,inactive,inactive,inactive,inactive,inactive,inactive,inactive,,,inactive,inactive,,,
Nc1ccc(S(=O)(=O)O)c(N)c1,inactive,,,inactive,inactive,,inactive,inactive,,inactive,inactive,inactive,inactive,,inactive,,inactive,inactive,inactive,inactive
Cc1cnc(C)c(C)n1,inactive,,,inactive,,,inactive,,inactive,inactive,inactive,,inactive,,inactive,,,inactive,,28.6 µM (active)

# — PubChem BioAssay (Tox21)
